Measurements taken from paper PMC7862700, “An all-to-all approach to the identification of sequence-specific readers for epigenetic DNA modifications on cytosine”.

Tests used:
Experiment in all cases: DAPPL (digital affinity profiling via proximity ligation, sequencing); 10 mM Tris-HCl pH 7.5, 50 mM NaCl, 1 mM DTT, 4% glycerol, room temperature, 30 min; GST-TFs on glutathione beads, 16-mer random dsDNA library, 0.1% formaldehyde crosslink after washing; high values mean tight binding
Conditions in all cases: protein: recombinant; tags: N-terminal GST; dsDNA, one strand shown
FLI1 = target: T1, FLI1 (Homo sapiens, UniProt Q01543 1-452)
T1 sequence: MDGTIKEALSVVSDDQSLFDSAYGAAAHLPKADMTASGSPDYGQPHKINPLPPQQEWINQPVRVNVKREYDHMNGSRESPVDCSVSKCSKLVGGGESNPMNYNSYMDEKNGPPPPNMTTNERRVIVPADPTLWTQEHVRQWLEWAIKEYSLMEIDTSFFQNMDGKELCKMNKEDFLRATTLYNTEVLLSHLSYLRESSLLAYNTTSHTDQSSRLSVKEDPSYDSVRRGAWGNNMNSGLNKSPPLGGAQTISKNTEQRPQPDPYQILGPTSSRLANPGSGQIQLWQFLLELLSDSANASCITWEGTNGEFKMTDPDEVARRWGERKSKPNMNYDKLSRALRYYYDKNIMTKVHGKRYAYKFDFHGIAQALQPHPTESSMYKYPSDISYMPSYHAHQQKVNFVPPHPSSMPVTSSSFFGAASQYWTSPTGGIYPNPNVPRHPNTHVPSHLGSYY
How it was run: (§1)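 The binding signal reported is, for every hexamer, its read frequency for a factor over its read frequency for the tag-only sample. Reads came from pools of yeast-expressed, GST-fused human transcription factors on glutathione beads, barcoded with DNA and mixed with that sample, which were incubated with 200 nmole of a random double-stranded 16-mer DNA library in Tris/NaCl/DTT/glycerol buffer at room temperature for 30 min. After washing, the pools were crosslinked with 0.1% formaldehyde, proximity-ligated with BsaI/T4 ligase for 1 h at 37 °C, PCR-amplified and sequenced on an Illumina NextSeq500.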

ELK1 = target: T2, ELK1 (Homo sapiens, UniProt P19419 1-428)
T2 sequence: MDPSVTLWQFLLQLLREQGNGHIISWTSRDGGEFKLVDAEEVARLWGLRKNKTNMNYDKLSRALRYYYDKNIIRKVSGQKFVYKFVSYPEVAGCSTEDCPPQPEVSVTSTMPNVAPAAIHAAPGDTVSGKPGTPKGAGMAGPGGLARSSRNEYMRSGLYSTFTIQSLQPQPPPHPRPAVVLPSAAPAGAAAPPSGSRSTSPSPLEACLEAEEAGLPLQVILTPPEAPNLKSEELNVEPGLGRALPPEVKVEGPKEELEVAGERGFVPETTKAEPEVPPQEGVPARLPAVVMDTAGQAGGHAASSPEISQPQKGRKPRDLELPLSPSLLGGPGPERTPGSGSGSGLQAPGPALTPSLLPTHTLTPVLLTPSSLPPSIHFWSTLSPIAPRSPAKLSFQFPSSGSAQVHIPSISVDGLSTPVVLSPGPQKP
How it was run: as §1

GABPA = target: T3, GABPA (Homo sapiens, UniProt Q06546 1-454)
T3 sequence: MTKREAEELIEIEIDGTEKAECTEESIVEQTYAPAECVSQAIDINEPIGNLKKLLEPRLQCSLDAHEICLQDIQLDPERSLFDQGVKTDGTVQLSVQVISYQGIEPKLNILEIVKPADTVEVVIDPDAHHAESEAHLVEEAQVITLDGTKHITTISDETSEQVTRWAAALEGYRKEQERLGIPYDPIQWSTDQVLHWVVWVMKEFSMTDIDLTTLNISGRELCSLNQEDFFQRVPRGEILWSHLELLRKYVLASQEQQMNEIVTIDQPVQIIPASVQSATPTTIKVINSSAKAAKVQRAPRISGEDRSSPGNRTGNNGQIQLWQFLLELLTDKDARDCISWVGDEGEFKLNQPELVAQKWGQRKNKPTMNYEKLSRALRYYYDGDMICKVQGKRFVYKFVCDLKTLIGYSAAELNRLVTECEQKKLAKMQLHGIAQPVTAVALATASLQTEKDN
How it was run: as §1

ERG = target: T4, ERG (Homo sapiens, UniProt P11308 1-479)
T4 sequence: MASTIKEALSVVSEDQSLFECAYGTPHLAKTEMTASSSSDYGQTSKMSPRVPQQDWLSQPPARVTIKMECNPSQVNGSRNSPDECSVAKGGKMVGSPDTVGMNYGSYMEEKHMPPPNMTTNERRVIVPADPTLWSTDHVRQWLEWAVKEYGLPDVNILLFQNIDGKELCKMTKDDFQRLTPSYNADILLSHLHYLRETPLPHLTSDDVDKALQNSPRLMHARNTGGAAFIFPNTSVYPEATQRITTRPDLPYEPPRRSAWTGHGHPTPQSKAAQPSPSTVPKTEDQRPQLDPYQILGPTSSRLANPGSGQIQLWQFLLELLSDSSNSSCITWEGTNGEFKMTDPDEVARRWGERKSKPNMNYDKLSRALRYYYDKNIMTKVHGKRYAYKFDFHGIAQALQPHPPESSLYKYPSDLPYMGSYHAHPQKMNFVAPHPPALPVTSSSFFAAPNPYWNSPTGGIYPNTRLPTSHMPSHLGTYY
How it was run: as §1

ELF1 = ELF1 (Homo sapiens, UniProt P32519 1-619)
How it was run: as §1

EHF = target: T5, EHF (Homo sapiens, UniProt Q9NZC4 1-300)
T5 sequence: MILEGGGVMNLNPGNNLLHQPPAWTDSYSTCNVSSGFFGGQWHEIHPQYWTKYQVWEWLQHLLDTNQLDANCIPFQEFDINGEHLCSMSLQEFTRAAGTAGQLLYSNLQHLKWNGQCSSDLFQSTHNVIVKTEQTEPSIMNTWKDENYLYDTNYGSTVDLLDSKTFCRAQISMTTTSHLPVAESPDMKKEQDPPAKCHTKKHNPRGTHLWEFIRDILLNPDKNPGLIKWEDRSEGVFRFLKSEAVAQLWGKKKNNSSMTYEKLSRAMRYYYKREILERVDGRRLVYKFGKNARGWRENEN
How it was run: as §1

SPI1 = SPI1 (Homo sapiens, UniProt P17947 1-270)
How it was run: as §1

SPIB = SPIB (Homo sapiens, UniProt Q01892 1-262)
How it was run: as §1

ELK3 = target: T6, ELK3 (Homo sapiens, UniProt P41970 1-407)
T6 sequence: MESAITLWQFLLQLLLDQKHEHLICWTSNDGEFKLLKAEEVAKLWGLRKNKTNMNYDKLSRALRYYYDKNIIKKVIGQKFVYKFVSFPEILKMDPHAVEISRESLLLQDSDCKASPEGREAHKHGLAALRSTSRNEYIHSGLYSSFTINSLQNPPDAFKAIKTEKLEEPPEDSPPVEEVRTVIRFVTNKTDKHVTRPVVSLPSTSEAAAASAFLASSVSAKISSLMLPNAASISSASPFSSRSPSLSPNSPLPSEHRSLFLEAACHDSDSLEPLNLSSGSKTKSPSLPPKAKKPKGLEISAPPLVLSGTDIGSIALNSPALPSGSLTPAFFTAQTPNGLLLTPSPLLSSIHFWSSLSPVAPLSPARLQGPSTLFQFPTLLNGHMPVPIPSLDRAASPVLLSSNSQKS
How it was run: as §1

ELF1, sequence (P32519 whole entry): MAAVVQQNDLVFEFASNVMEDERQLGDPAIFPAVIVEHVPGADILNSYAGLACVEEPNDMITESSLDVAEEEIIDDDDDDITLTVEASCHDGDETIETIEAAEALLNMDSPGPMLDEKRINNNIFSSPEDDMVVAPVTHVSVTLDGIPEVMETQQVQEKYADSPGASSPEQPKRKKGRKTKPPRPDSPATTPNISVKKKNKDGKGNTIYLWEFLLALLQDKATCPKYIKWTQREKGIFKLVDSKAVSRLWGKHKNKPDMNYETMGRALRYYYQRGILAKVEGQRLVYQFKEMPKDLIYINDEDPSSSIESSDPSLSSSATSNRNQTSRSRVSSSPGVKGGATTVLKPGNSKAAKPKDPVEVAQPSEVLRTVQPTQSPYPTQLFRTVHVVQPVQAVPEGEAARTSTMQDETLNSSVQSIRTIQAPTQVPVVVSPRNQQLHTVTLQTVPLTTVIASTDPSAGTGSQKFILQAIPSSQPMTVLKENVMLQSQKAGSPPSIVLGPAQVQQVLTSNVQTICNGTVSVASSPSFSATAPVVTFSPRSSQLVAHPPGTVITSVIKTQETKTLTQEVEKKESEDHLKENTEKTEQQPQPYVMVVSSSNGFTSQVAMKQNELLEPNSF
SPIB, sequence (Q01892 whole entry): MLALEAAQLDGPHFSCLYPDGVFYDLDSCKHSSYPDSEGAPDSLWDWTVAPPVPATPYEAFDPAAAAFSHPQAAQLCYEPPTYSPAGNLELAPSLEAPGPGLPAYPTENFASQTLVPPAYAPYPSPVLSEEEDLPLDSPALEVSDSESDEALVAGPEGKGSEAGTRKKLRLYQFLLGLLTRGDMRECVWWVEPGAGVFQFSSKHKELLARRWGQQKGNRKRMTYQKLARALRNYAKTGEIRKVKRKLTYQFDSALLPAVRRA

Sequence	binding signal (FLI1)	binding signal (ELK1)	binding signal (GABPA)	binding signal (ERG)	binding signal (ELF1)	binding signal (EHF)	binding signal (SPI1)	binding signal (SPIB)	binding signal (ELK3)
CTTCCC	2.11 fold enrichment (6-mer frequency, TF over GST control)	2.06 fold enrichment (6-mer frequency, TF over GST control)	2.07 fold enrichment (6-mer frequency, TF over GST control)	2.19 fold enrichment (6-mer frequency, TF over GST control)	2.29 fold enrichment (6-mer frequency, TF over GST control)	2.4 fold enrichment (6-mer frequency, TF over GST control)	3.35 fold enrichment (6-mer frequency, TF over GST control)	2.45 fold enrichment (6-mer frequency, TF over GST control)	2.08 fold enrichment (6-mer frequency, TF over GST control)
AGATTC	1.15 fold enrichment (6-mer frequency, TF over GST control)	1.14 fold enrichment (6-mer frequency, TF over GST control)	1.16 fold enrichment (6-mer frequency, TF over GST control)	1.19 fold enrichment (6-mer frequency, TF over GST control)	1.21 fold enrichment (6-mer frequency, TF over GST control)	1.2 fold enrichment (6-mer frequency, TF over GST control)	1.22 fold enrichment (6-mer frequency, TF over GST control)	1.14 fold enrichment (6-mer frequency, TF over GST control)	1.07 fold enrichment (6-mer frequency, TF over GST control)
CCGCTT	1.89 fold enrichment (6-mer frequency, TF over GST control)	1.89 fold enrichment (6-mer frequency, TF over GST control)	1.84 fold enrichment (6-mer frequency, TF over GST control)	1.85 fold enrichment (6-mer frequency, TF over GST control)	1.92 fold enrichment (6-mer frequency, TF over GST control)	1.93 fold enrichment (6-mer frequency, TF over GST control)	2.69 fold enrichment (6-mer frequency, TF over GST control)	1.93 fold enrichment (6-mer frequency, TF over GST control)	2.06 fold enrichment (6-mer frequency, TF over GST control)
CTACAC	1.3 fold enrichment (6-mer frequency, TF over GST control)	1.27 fold enrichment (6-mer frequency, TF over GST control)	1.34 fold enrichment (6-mer frequency, TF over GST control)	1.34 fold enrichment (6-mer frequency, TF over GST control)	1.33 fold enrichment (6-mer frequency, TF over GST control)	1.36 fold enrichment (6-mer frequency, TF over GST control)	1.21 fold enrichment (6-mer frequency, TF over GST control)	1.33 fold enrichment (6-mer frequency, TF over GST control)	1.27 fold enrichment (6-mer frequency, TF over GST control)
AATGTT	1.55 fold enrichment (6-mer frequency, TF over GST control)	1.47 fold enrichment (6-mer frequency, TF over GST control)	1.49 fold enrichment (6-mer frequency, TF over GST control)	1.48 fold enrichment (6-mer frequency, TF over GST control)	1.57 fold enrichment (6-mer frequency, TF over GST control)	1.56 fold enrichment (6-mer frequency, TF over GST control)	1.47 fold enrichment (6-mer frequency, TF over GST control)	1.58 fold enrichment (6-mer frequency, TF over GST control)	1.47 fold enrichment (6-mer frequency, TF over GST control)
ATATAG	1.15 fold enrichment (6-mer frequency, TF over GST control)	1.17 fold enrichment (6-mer frequency, TF over GST control)	1.29 fold enrichment (6-mer frequency, TF over GST control)	1.19 fold enrichment (6-mer frequency, TF over GST control)	1.17 fold enrichment (6-mer frequency, TF over GST control)	1.22 fold enrichment (6-mer frequency, TF over GST control)	1.2 fold enrichment (6-mer frequency, TF over GST control)	1.2 fold enrichment (6-mer frequency, TF over GST control)	1.23 fold enrichment (6-mer frequency, TF over GST control)
TTGAAT	1.11 fold enrichment (6-mer frequency, TF over GST control)	1.08 fold enrichment (6-mer frequency, TF over GST control)	1.15 fold enrichment (6-mer frequency, TF over GST control)	1.1 fold enrichment (6-mer frequency, TF over GST control)	1.12 fold enrichment (6-mer frequency, TF over GST control)	1.11 fold enrichment (6-mer frequency, TF over GST control)	1.12 fold enrichment (6-mer frequency, TF over GST control)	1.03 fold enrichment (6-mer frequency, TF over GST control)	1.04 fold enrichment (6-mer frequency, TF over GST control)
TCCAAT	1.21 fold enrichment (6-mer frequency, TF over GST control)	1.13 fold enrichment (6-mer frequency, TF over GST control)	1.18 fold enrichment (6-mer frequency, TF over GST control)	1.13 fold enrichment (6-mer frequency, TF over GST control)	1.24 fold enrichment (6-mer frequency, TF over GST control)	1.11 fold enrichment (6-mer frequency, TF over GST control)	1.14 fold enrichment (6-mer frequency, TF over GST control)	1.25 fold enrichment (6-mer frequency, TF over GST control)	1.16 fold enrichment (6-mer frequency, TF over GST control)
